Measured values: PubChem BioAssay (EPA / NIEHS)
“And” between values parts separate entries of the source, which are not always exact repeats. Equal values may be shown once. Results filed as inconclusive are left out. A structure can be active in one record and inactive in another. The source made the active and inactive calls. How the source made its calls, unless noted: active means hit-call score of the fitted dose curve at least 0.9, where 1 is the maximum; inactive means score below 0.9.

Experiments:
[1] = read-out: Collagen III, COL3A1 (gene 1281); assay: BSK_MyoF_CollagenIII: BioMAP Diversity Plus: MyoF Assay for Collagen III Biomarker Activity (AID 2284239); settings: primary human lung fibroblasts
Method in brief: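 Human lung fibroblasts were dosed with chemicals and, 24 hours later, collagen III was measured by ELISA. Activity was fitted in the positive direction against the DMSO negative-control baseline.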

[2] = read-out: Interleukin 17F (IL17F), IL17F (gene 112744); assay: BSK_BT_xIL17F: BioMAP Diversity Plus: BT Assay for Interleukin 17F (IL17F) Biomarker Activity (AID 2284243); settings: primary human B cells with PBMC
Method in brief: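 B cell/PBMC co-culture (human primary), 24 h compound exposure; sIL-17F by Luminex xMAP; gain-of-signal fit vs DMSO baseline.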

[3] = read-out: Actin alpha 1 (ACTA1), ACTA1 (gene 58); assay: BSK_MyoF_ACTA1: BioMAP Diversity Plus: MyoF Assay for Actin alpha 1 (ACTA1) Biomarker Activity (AID 2284244); settings: primary human lung fibroblasts
Method in brief: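 Cells were exposed to chemical for 24 h before a-SMA levels were quantified by ELISA in human lung fibroblasts. Increases were fitted against DMSO as negative control; parallel SRB staining (0.1% after 10% TCA fixation, 560 nm) assessed cytotoxicity.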

[4] = read-out: Basic fibroblast growth factor (bFGF), FGF2 (gene 2247); assay: BSK_MyoF_bFGF: BioMAP Diversity Plus: MyoF Assay for Basic fibroblast growth factor (bFGF) Biomarker Activity (AID 2284246); settings: primary human lung fibroblasts
Method in brief: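 Chemicals are added to human lung fibroblast cultures and incubated 24 h. bFGF is then measured by ELISA, while parallel cultures receive SRB staining for total protein as a cytotoxicity check. Data are fitted upward against DMSO.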

[5] = read-out: Collagen IV, COL4A1 (gene 1282); assay: BSK_MyoF_CollagenIV: BioMAP Diversity Plus: MyoF Assay for Collagen IV Biomarker Activity (AID 2284247); settings: primary human lung fibroblasts
Method in brief: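 Human lung fibroblast system, 24 h chemical exposure. Endpoint: Collagen IV by ELISA, upward fit vs DMSO.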

[6] = read-out: Interleukin 2 (IL2), IL2 (gene 3558); assay: BSK_BT_xIL2: BioMAP Diversity Plus: BT Assay for Interleukin 2 (IL2) Biomarker Activity (AID 2284245); settings: primary human B cells with PBMC
Method in brief: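 The BT system combines human B cells with peripheral blood mononuclear cells. Twenty-four hours after chemical dosing, secreted IL-2 was measured with xMAP bead technology, and responses were analyzed as increases over DMSO controls.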

[7] = CCTE_Mundy_HCI_Cortical_NOG_BPCount: CCTE's Neurite Outgrowth Assay in rat cortical cells for Branch Point Count, Mundy Lab (AID 2284237)
Method in brief: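 Measured 50.33 h after dosing, this morphology endpoint uses rat primary cortical cultures labelled for betaIII-tubulin. Branch points are quantified by high-content imaging, with DMSO as negative control and baseline.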

[8] = CCTE_Mundy_HCI_hNP1_Casp3_7: CCTE's Caspase-Glo 3/7 Assay in human neuroprogenitor cells for Apoptosis, Mundy Lab (AID 2284240)
Method in brief: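 Neuroepithelial-lineage stem cells from WA09 embryonic cells were treated with chemicals after 40–44 h of culture. Twenty-four hours later, caspase-3/7 activation was detected luminescently after a 30 min room-temperature reagent step, with DMSO as baseline.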

[9] = CCTE_Mundy_HCI_hNP1_CellTiter: CCTE's Cell Titer-Glo 2 Assay in human neuroprogenitor cells for Viability, Mundy Lab (AID 2284241; active means hit-call score of the fitted dose curve at least 0.9, where 1 is the maximum)
Method in brief: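 Measures ATP content in human neural progenitors derived from WA09 embryonic cells. Read-out at 26.5 hours after dosing, with DMSO serving as the negative control and baseline.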

[10] = TAMU_HCS_1.5hr_SingleDonor1434_Cytotoxicity: Cytotoxicity Assessment using High-content Screening (HCS) Fluorescent Imaging for the Texas A&M University (TAMU) 1.5-hr Human Induced Pluripotent Stem Cell (iPSC)-derived Cardiotoxicity Assay (AID 2284234; active means hit-call score of the fitted dose curve at least 0.9, where 1 is the maximum)
Method in brief: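 Nuclear counts from Hoechst 33342 imaging define cytotoxicity here, with EC10 (10% cell-count loss relative to DMSO) as point of departure. iPSC cardiomyocytes received 0.2-100 uM test chemical in 0.5% DMSO for 1.5 h at 37 C.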

[11] = read-out: Monokine induced gamma interferon (MIG), CXCL9 (gene 4283); assay: BSK_KF3CT_MIG: BioMAP Diversity Plus: KF3CT Assay for Monokine induced gamma interferon (MIG) Biomarker Activity (AID 2284248); settings: primary human keratinocytes with fibroblasts
Method in brief: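 Human keratinocyte plus foreskin fibroblast primary co-culture dosed with test chemical for 24 h; MIG level measured by ELISA and fitted in the positive direction against DMSO as baseline.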

[12] = read-out: Collagen I, COL1A1 (gene 1277); assay: BSK_hDFCGF_CollagenI: BioMAP Diversity Plus: hDFCGF Assay for Collagen I Biomarker Activity (AID 2284250); settings: primary human foreskin fibroblasts
Method in brief: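 Collagen I ELISA, primary human foreskin fibroblasts, 24 h chemical exposure, DMSO = negative control/baseline, positive fitting direction.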

[13] = read-out: Interferon-inducible T-cell alpha chemoattractant (ITAC), CXCL11 (gene 6373); assay: BSK_hDFCGF_ITAC: BioMAP Diversity Plus: hDFCGF Assay for Interferon-inducible T-cell alpha chemoattractant (ITAC) Biomarker Activity (AID 2284251); settings: primary human foreskin fibroblasts
Method in brief: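 Chemical dosing of primary human foreskin fibroblast cultures preceded ELISA measurement of I-TAC at 24 h. Response was analysed in the positive direction using DMSO as baseline, while parallel SRB staining measured cytotoxicity.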

[14] = read-out: Plasminogen activator inhibitor-1 (PAI1), SERPINE1 (gene 5054); assay: BSK_KF3CT_PAI1: BioMAP Diversity Plus: KF3CT Assay for Plasminogen activator inhibitor-1 (PAI1) Biomarker Activity (AID 2284252); settings: primary human keratinocytes with fibroblasts
Method in brief: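 Cells (human keratinocytes co-cultured with foreskin fibroblasts) are exposed to test chemical for 24 h. PAI-1 is then measured by ELISA and analysed for signal gain against DMSO.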

[15] = read-out: Interleukin-8 (IL8), CXCL8 (gene 3576); assay: BSK_KF3CT_IL8: BioMAP Diversity Plus: KF3CT Assay for Interleukin-8 (IL8) Biomarker Activity (AID 2284254); settings: primary human keratinocytes with fibroblasts
Method in brief: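 Human primary keratinocyte plus foreskin fibroblast co-culture dosed with test chemicals; IL-8 measured by ELISA 24 h after dosing. Activity fitted in the positive direction relative to DMSO negative control.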

[16] = CCTE_Mundy_HCI_Cortical_NOG_NeuronCount: CCTE's Neurite Outgrowth Assay in rat cortical cells for Neuron Count, Mundy Lab (AID 2284236; active means hit-call score of the fitted dose curve at least 0.9, where 1 is the maximum;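 further: neurons counted by imaging betaIII-tubulin and Hoechst stained cortical cells; cells exposed to compound for about 48 hours before fixation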)
Method in brief: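 Read-out: neuron number by high-content imaging of betaIII-tubulin (Alexa Fluor-488) and Hoechst-labelled rat primary cortical cells.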

Measured: AC50

O=C(Nc1ccccc1SSc1ccccc1NC(=O)c1ccccc1)c1ccccc1
active: [2] 9.15 µM
inactive: [1] | [3] | [4] | [5]

C=CCOc1c(Br)cc(Br)cc1Br
active: [1] 26.2 µM | [2] 26.8 µM | [3] 24.4 µM | [4] 34 µM | [5] 5.88 µM
inactive: [6]

N[C@H]1C(O)O[C@H](CO)[C@H](O)[C@@H]1O (stereo partly drawn)
inactive: [7] | [8] | [9]

O=C(Cl)c1cc(C(=O)Cl)cc(C(=O)Cl)c1
active: [1] 33.2 µM | [2] 29.5 µM | [3] 35.1 µM | [6] 29.7 µM | [4] 36.9 µM | [5] 30 µM

CCCCC/C=C\C/C=C\CCCCCCCC(=O)OC
active: [1] 20 µM | [2] 25.2 µM | [3] 29.4 µM | [6] 28.9 µM
inactive: [4] | [5]

CC(C)C(=O)C(C)C
inactive: [1] | [2] | [3] | [6] | [4] | [5]

S=C(NC1CCCCC1)NC1CCCCC1
inactive: [1] | [2] | [3] | [4] | [5]
active: [6] 27.6 µM

c1ccc2c(c1)ccc1cc3c(ccc4ccccc43)cc12
active: [6] 0.0436 µM
inactive: [10] | [1] | [2] | [3] | [6] | [4] | [5]

c1ccc(-c2ccccn2)nc1
active: [2] 27.6 µM
inactive: [1] | [3] | [6] | [4] | [5]

CCCCCCCCc1ccc(Nc2ccc(CCCCCCCC)cc2)cc1
inactive: [1] | [2] | [3] | [6] | [4] | [5]

c1ccc2c(c1)ccc1ncccc12
inactive: [1] | [3] | [6] | [4] | [5]
active: [2] 20 µM

O=C(c1ccc(O)cc1)c1ccc(O)cc1O
inactive: [11] | [12] | [13] | [14] | [15]

CCOC(=O)c1ccccc1C(=C1C=C(Br)C(=O)C(Br)=C1)c1cc(Br)c(O)c(Br)c1
inactive: [15]
active: [11] 4.3 µM and 3.96 µM | [12] 3.27 µM | [13] 4.39 µM and 4.49 µM | [14] 3.18 µM and 3.06 µM

CC1OC1C1CCC2(C)OC2C1 (stereo not drawn)
inactive: [1] | [2] | [3] | [6] | [4] | [5]

C=CC(=O)OCC(Br)CBr (stereo not drawn)
active: [1] 32.7 µM | [2] 15.4 µM | [3] 20 µM | [6] 24.5 µM | [4] 37.5 µM | [5] 3.97 µM

N#[N+]c1ccc2c(S(=O)(=O)[O-])cccc2c1O
inactive: [1] | [2] | [3] | [6] | [4] | [5]

CC1(C)S[C@@H]2[C@H](NC(=O)COc3ccccc3)C(=O)N2[C@H]1C(=O)O
inactive: [16] | [7] | [8]

CCOc1nc(F)cc2nc(S(=O)(=O)Nc3c(Cl)cccc3C(=O)OC)nn12
inactive: [1] | [2] | [3] | [6] | [4] | [5]

O=Nc1ccc(O)cc1
inactive: [1] | [2] | [3] | [6] | [4] | [5]

C=CC=CC=CCCCCC
inactive: [1] | [3] | [6] | [4] | [5]
active: [2] 7.28 µM
